# High-throughput results (PubChem BioAssay)
# HTT-AS act – HTT-AS promoter activation; HEK293 HTT-AS promoter firefly luciferase reporter, 24 h; response scale: percent change from vehicle, -100% = no light; Potency, µM (titrated, usually from 57.5 µM), for the others: top-dose activity change, positive = activation, usual class: activators; 48,000 compounds, 0.24% hits; note: potency is the fitted concentration of half-maximal effect; nearly all actives have a fitted effect of over 55% in size
#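 Firefly luciferase signal from promoter-reporter HEK293 cells was scaled between vehicle (0%) and zero RLU (-100%). Compounds were tested at final concentrations of up to 57.5 uM over 24 h at 37 degrees C. PTC124 at 50 uM final served as control inhibitor.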
# NTMT1 inh – inhibitors of human N-terminal methyltransferase NTMT1 | NTMT1 MTase-Glo SAH luminescence, purified enzyme | Potency, µM (titrated, usually from 114 µM), without a hit: top-dose activity change, negative = inhibition, most hits filed as inhibitors | 59,000 compounds, 2.5% hits;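 note: potency is the fitted concentration of half-maximal effect; plate controls were DMSO vehicle for no effect and no enzyme for full effect; nearly all actives have a fitted effect of over 65% in size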
# Target sequence (Q9BV86 whole entry, looked up): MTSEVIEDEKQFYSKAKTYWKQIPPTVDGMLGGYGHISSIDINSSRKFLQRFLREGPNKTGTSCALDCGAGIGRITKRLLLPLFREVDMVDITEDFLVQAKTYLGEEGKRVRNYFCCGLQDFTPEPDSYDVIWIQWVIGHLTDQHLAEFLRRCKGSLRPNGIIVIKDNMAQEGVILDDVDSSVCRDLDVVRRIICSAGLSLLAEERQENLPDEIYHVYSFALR
# OvCa metastasis – inhibitors of ovarian cancer cell adhesion and invasion in omental model; SKOV3ip1-GFP adhesion/invasion on 3D omental model, fluorescence; Potency, µM (doses to about 45.8 µM), without a hit: at the highest dose activity change, negative = inhibition, usual class: inhibitors; 46,000 compounds, 0.1% hits;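 note: potency is the fitted concentration of half-maximal effect; plate controls were DMSO wells for no effect and tomatine positive control wells for full effect; nearly all actives have a fitted effect of over 65% in size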
#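 qHTS, 4-pt dose (0.36-46 umol/L); SKOV3ip1-GFP, 1,200 cells/well, no FBS; primary omental fibroblast/mesothelial co-culture 48 h pre-grown; 2 h RT + 16 h 37 C; PBS wash, 4% PFA; GFP count 488/509 nm.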
# HTT promoter inh – inhibitors of huntingtin promoter activity. HEK293 HTT promoter firefly luciferase reporter, 24 h. Potency, µM (top dose mostly 57.5 µM), for inactives: at the highest dose activity change, negative = inhibition, actives largely listed as inhibitors. 48,000 compounds, 0.93% hits. AID 1508623; note: potency is the fitted concentration of half-maximal effect; nearly all actives have a fitted effect of over 50% in size
#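 Firefly luciferase readout (Dual-Glo, 10 min RT) after 24 h, 37 °C compound exposure (final up to 57.5 uM) of HEK293 reporter cells cultured 24 h beforehand; PTC124 at 50 uM final as control inhibitor; activity scaled vehicle 0%, zero RLU -100%.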
# GALK inh – GALK (human) enzyme inhibition; Potency, µM (series often up to 57.5 µM), for the others: at the top dose activity, negative = inhibition, hits mostly inhibitors; 44,000 tested, under 10 active; AID 1347072; recombinant GALK, Kinase-Glo ATP luminescence, 1 h;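 note: plate controls were full GALK reaction for no effect and reaction lacking GALK for full effect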
#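 Reactions with and without enzyme served as controls. GALK at 5 nM phosphorylates 100 uM galactose using 35 uM ATP (HEPES pH 8.0, Mg2+) for 1 h at RT, with luminescence read 10 min after adding Kinase-Glo Plus.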
# TSG101-PTAP inh – TSG101-PTAP interaction inhibition, HIV-1 budding | AID 1347069 | Potency, µM (top dose mostly 115 µM), actives largely listed as inhibitors | 44,000 tested, under 10 active | Q99816 | Fluorescence polarization, FITC-PTAP peptide/Tsg101, 20 min; note: potency is the fitted concentration of half-maximal effect; 0% is about no effect
#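 Compounds pinned into 10 uM Tsg101 binding domain, then 50 nM FITC-PTAP peptide added in pH 7.5 HEPES buffer; FP read after 20 min, room temperature. Total S+P intensity flags fluorescent compounds; active cut-off <25 µM, efficacy <60%.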
# Starred values were filed as active, the others as inactive; i = inactive; ? = inconclusive; nt = not tested or not shown; ! = not active in a repeat; [ ] = another dose, or the depositor's remark. This is a sample that favours compounds with a hit; in the whole collection about 2.5% have one here. Calls come from the whole dose curve; as a rule, active = well fitted curve in the direction sought with a large enough effect; inconclusive = small, poorly fitted or top-dose-only effect, or another doubt; inactive = no such curve, though single readings can be large; an effect the other way counts as inactive or inconclusive.
SMILES,HTT-AS act,NTMT1 inh,OvCa metastasis,HTT promoter inh,GALK inh,TSG101-PTAP inh
CNC(=O)Nc1ccc(OC)c(NC(=O)NC(=O)c2cc(F)c(F)cc2Cl)c1,nt,33%[57.5 µM],nt,nt,nt,nt
CC(=O)OC1CC(O)(C(C)C)C2C(OC(=O)c3ccc(O)cc3)C=C(C)C(=O)CC12C (configuration not stated),nt,-5%[29.8 µM],nt,nt,nt,nt
COc1cc(C(=O)NC2CCN(C)CC2)c(F)cc1Nc1ncc2c(n1)N(C1CCCC1)CC(F)(F)C(=O)N2C,nt,28µM*,nt,nt,nt,nt
COc1cccc(C(=O)NC(c2ccc(Cl)cc2)c2cc(Cl)c3cccnc3c2O)c1 (configuration not stated),-44%,10%,?,?,0%,i
CCOC(=O)C1CCN(S(=O)(=O)c2cc(-c3cc(C)no3)ccc2OC)CC1,-11%,89µM*,i,-25%,-1%,i
O=c1cc(-c2ccccc2)oc2ccccc12,?,100µM*,nt,39%[116 µM],nt,nt
CCOC(=O)C1=C(CN2CCN(c3ccc(C)cc3C)CC2)NC(=O)NC1c1ccc(OC)cc1 (configuration not stated),-37%,0%,-6%,28µM*,0%,i
Nc1nc(Nc2ccc3c(c2)CC[C@@H](N2CCCC2)CC3)nn1-c1cc2c(nn1)-c1ccccc1CCC2,nt,35µM*,nt,nt,nt,nt
CC(C)c1ccc2oc3nc(N)c(C(=O)O)cc3c(=O)c2c1,?,32µM*,8%,28%,nt,nt
CC(C)=CCc1ccc(Oc2c(O)cc(C)cc2CO)c(C(=O)O)c1O,nt,12%[29.8 µM],nt,nt,nt,nt
Cc1ccc(-c2cc(C(=O)NCC[S+](=O)([O-])O)c3ccccc3n2)cc1C,nt,0%,nt,nt,nt,nt
COc1ccc(CNC(=O)c2cnn(-c3ccc(C)cc3)c2-n2cccc2)cc1OC,-37%,-6%,1%,16µM*,0%,i
COc1ccc(/C=C/C(=O)Nc2ccccc2C(=O)O)cc1OC,nt,25%[57.5 µM],nt,nt,nt,nt
COc1ccc2sc(N(Cc3cccnc3)C(=O)c3ccc4c(c3)OCCO4)nc2c1,-20%,-3%,i,11µM*,0%,i
CCC(C)C(N)C1=NC(C(=O)N[C@@H](CC(C)C)C(=O)N[C@H](CCC(=O)O)C(=O)N[C@H](C(=O)N[C@H]2CCCCNC(=O)[C@H](CC(N)=O)NC(=O)[C@@H](CC(=O)O)NC(=O)[C@H](Cc3cnc[nH]3)NC(=O)[C@@H](Cc3ccccc3)NC(=O)[C@H]([C@@H](C)CC)NC(=O)[C@@H](CCCN)NC2=O)[C@@H](C)CC)CS1 (some centres not stated),nt,7.9µM*!,nt,nt,nt,nt
CCc1ccc(-c2nc(CSCC(=O)NCCc3ccccc3)c(C)o2)cc1,nt,-1%[57.5 µM],nt,nt,nt,nt
O=C(Nc1ccccc1C(F)(F)F)N1Cc2ccccc2Oc2ncccc21,5%,3%,7%,19%,-3%,i
COc1cc(OC)c(/C=C2\C(=O)Nc3ccccc32)c(OC)c1,nt,-3%,nt,nt,nt,nt
CCc1cccc(NS(=O)(=O)c2ccc3c(c2)CC(C)N3C(=O)C2CC2)c1 (configuration not stated),-79%,23%,9%,14µM*,2%,i
CCOC(=O)c1ccc(NC(=O)CSc2nnc(CNC(=O)c3ccc(OC)cc3)n2CC)cc1,0%,79µM*,i,-4%,-2%,i
COc1ccc(CCNC(=O)Cn2nc(C)c3c(C)n(-c4ccc(C)cc4)nc3c2=O)c(OC)c1,-68%,45µM*,-20%,2.5µM*,4%,i
Cc1c(C(=O)Nc2cccc(C(F)(F)F)c2)sc2nc3n(c(=O)c12)CCCC3,-10%,8%,-13%,-15%,-5%,i
CC1=CC(=O)CC(C)(C)C1(O)CCC(C)O (configuration not stated),nt,9%[57.5 µM],nt,nt,nt,nt
